# From PMC5540273 (PLoS ONE, 2017)
# Test system: T1, YSK4
# T1 construct: gene MAP3K19
# Conditions: concentration: 1 μM,replicates: in singlicate; n = 1
# 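Note: KINOMEscan kinase panel screen.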
row,Structure (SMILES),%Inh [%]
1,Cc1ccc(C(=O)Nc2ccc(Oc3ccc4nc(NC(=O)C5CC5)cn4c3)c(F)c2)c(=O)n1-c1ccccc1,0
2,CN(c1cccc(CNc2nc(Nc3ccc4c(c3)CC(=O)N4)ncc2C(F)(F)F)c1)S(C)(=O)=O,96.8
3,CCn1c(-c2nonc2N)nc2cncc(CNC3CCNCC3)c21.Cl [SB-747651],87
